About 360 (30%) of roughly 1,200 compounds were called active. These entries were drawn from the full list. Potency and affinity values are given separately. Values without a mark were called inactive. The rule behind the calls is not given here.
assay: antibacterial activity by ATP level – BacTiter-Glo luminescence, cherry-picked samples, counter-screen, dose response (AID 504843); details: bacterial growth; series mostly up to 15 µM; activity change, negative = inhibition: at the top concentration;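 note: growth measured after 8 h incubation at 30 °C; 0% = median of sample compound wells and -100% = antibiotic control wells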

Row | Structure (SMILES) | activity change, negative = inhibition [%]
1 | CCc1ccc(N2CC34C=CC(O3)C(C(=O)OC(C)C)C4C2=O)cc1 (stereo not drawn) | 18.4
2 | Cc1nnc(SCc2ccccc2CSc2nnc(C)s2)s1 | 1.42
3 | Cc1onc(-c2c(F)cccc2Cl)c1C(=O)Nc1sc2c(c1C#N)CCC(C(C)(C)C)C2 (stereo not drawn) | -16.8
4 | Cc1onc(-c2ccccc2)c1C(=O)NCc1ccc(F)cc1 | -6.92
5 | Cn1c(C(=O)NCc2cccs2)cc2c(=O)n(C)c3ccccc3c21 | -14.9
6 | CCCOc1ccc(/C(O)=C2/C(=O)C(=O)N(CCN(C)C)C2c2ccc(O)c(OC)c2)cc1 (stereo not drawn) | 8.34
7 | COC(=O)CSc1ccc(C#N)c(SCC(=O)OC)c1 | 10.5
8 | CCOC(=O)C1=C(C)NC(=S)NC1c1cc(C)sc1C (stereo not drawn) | 1.75
9 | CCN(CC)C(=O)C1=C(C)NC(=O)NC1c1c(F)cccc1Cl (stereo not drawn) | 9.12
10 | Nc1ccc2c(c1)-c1ccccc1S(=O)(=O)N2 | -7.08
11 | CCCOc1cccc(C(=O)Nc2ccc(Br)cc2F)c1 | 13.1
12 | CCOC(=O)c1ccccc1-n1nnnc1C | 14.4
13 | O=C(CNc1ccc(Cl)cc1)c1ccc(Br)cc1 | 12.4
14 | COc1ccc(-c2cc(C(=O)Oc3ccc([N+](=O)[O-])cc3)c3ccccc3n2)cc1 | 13.5
15 | CCc1ccc(C(=O)Nc2ccc(S(=O)(=O)Nc3nc(C)cc(C)n3)cc2)o1 | -4.41
16 | O=S(=O)(/N=C(/Nc1ccccc1)c1ccccc1)c1cccs1 | 14.9
17 | COC(=O)COc1cc2ccccc2cc1C(=O)Nc1ccccc1 | 11.7
18 | CCO[C@@H]1OC(C(=O)O)=C[C@H](C)[C@H]1CCCO | -6.26
19 | O=C(O)C1(C(=O)O)CCC1 | -7.92
20 | Cc1occc1C(=O)NCc1cccc(CNC(=O)c2ccoc2C)c1 | -3.57
21 | O=C(Cn1cc(C(F)(F)F)ccc1=O)OCC(=O)c1ccc[nH]1 | -0.317
22 | COc1ccc(-c2[nH]nc3c2C(c2ccoc2)C(C#N)=C(N)O3)cc1 (stereo not drawn) | 10.6
23 | COc1ccccc1N1CCN(C(=O)c2cc3c(=O)n4ccccc4nc3s2)CC1 | 4.25
24 | COc1ccccc1C(=O)Nc1ccnn1C1CCN(Cc2cnn(C)c2)CC1 | -9.99
25 | COc1ccccc1-c1ccc(=O)n(CC(=O)Nc2ccc(C(=O)N3CCCC3)cc2)n1 | -8.64
26 | N#Cc1ccccc1S(=O)(=O)N1CCN(CC(=O)Nc2ccnn2C2CCCC2)CC1 | 1.24
27 | C=CCOc1ccccc1CN1CCC(n2nccc2NC(=O)C2CC2)CC1 | -0.759

Row | Structure (SMILES) | activity change, negative = inhibition [%]
28 | C[C@H]1CN([C@@H](C)CO)C(=O)c2cccc(NS(=O)(=O)c3ccc(F)cc3)c2O[C@H]1CN(C)Cc1ccc(Cl)c(Cl)c1 | 21.8
29 | CNC(=O)CN(c1ccc(C(C)C)cc1)S(C)(=O)=O | 0.765
30 | CC1CCN(C(=O)C2(NC(=O)Nc3cccc(F)c3)CCCCC2)CC1 | 14.5
31 | CCOc1ccc(NC(=O)c2cccc(OC(=S)N3CCC(C)CC3)c2)cc1 | -6.49
32 | O=C(N[C@@H](Cc1ccccc1)C(=O)NC1CC1)c1ccc(Cl)cc1 | -0.277
33 | Cc1nc2ccc(C(=O)Nc3ccc4nc[nH]c4c3)cc2[nH]1 | 21.4
34 | CN1C(=O)N(C)C2(c3ccccc3)NC(=O)NC12c1ccccc1 (stereo not drawn) | -6.8
35 | O=C(CC1SCCNC1=O)Nc1cccc(Cl)c1 (stereo not drawn) | 7.99
36 | COC(=O)CN1C(=O)N/C(=C/c2ccccc2OC)C1=O | -2.13
37 | Nc1nnc(-c2ccc(F)cc2)s1 | -6.94
38 | O=C(CSc1nnc(-c2ccncc2)s1)Nc1ccc(Cl)c(C(=O)O)c1 | 19.2
39 | CC(C)c1nnc(NC(=O)CCS(=O)(=O)Cc2ccccc2)s1 | -6.44
40 | O=C(COc1ccc2c3c(c(=O)oc2c1)CCCC3)NCc1ccncc1 | -29.5
41 | O=C(O)CCC(=O)Nc1sc2c(c1C(=O)Nc1cccc3ccccc13)CCCCC2 | 0.5
42 | O=C(NCc1ccc(Cl)cc1)c1cccc(NC2=NC3CS(=O)(=O)CC3S2)c1 (stereo not drawn) | 8.12
43 | Cc1onc(C(=O)NCc2ccc(F)cc2)c1[N+](=O)[O-] | 2.68
44 | O=C(COc1ccc2c3c(c(=O)oc2c1)CCCC3)NCC(O)c1ccccc1 (stereo not drawn) | -8.59
45 | COc1ccc2c3c(c(=O)oc2c1OCC(N)=O)CCCC3 | -17.5
46 | Cc1ccc2c(CC(=O)Nc3ccc(N4CCN(C)CC4)cc3C)coc2c1 | 20.9
47 | CCOCCCNC(=S)NCCNc1nc2ccc(C)cc2cc1C#N | 5.71
48 | COc1cc(C(=O)NC(c2ccccc2)c2ccccc2)cc(OC)c1C | -4.22
49 | O=C(Cn1c(=O)n(-c2ccc(F)cc2)c(=O)c2sccc21)NC1CCCCC1 | -1.56
50 | O=C(NNc1ncnc2c1cnn2-c1ccccc1)c1cccs1 | -12.2
51 | CC(C)S(=O)(=O)C1=NSC2=NC(=O)/C(=C\c3ccc(-c4cccc(C(=O)O)c4)o3)C(=N)N21 | 6.02
52 | CCc1nc2cc3sc(CC)nc3cc2s1 | -14
53 | O=C(CCNc1n[nH]c(=O)[nH]c1=O)N1CCCCC1 | 12.4

Source: PubChem BioAssay AID504843 (Broad Institute, 2011)
